Source: the supplement of paper PMC12067093, “Discovery and optimisation of a covalent ligand for TRIM25 and its application to targeted protein ubiquitination” (Chemical Science, 2025)
The full data set covers some 21,000 targets. This sample favours those with the largest changes.

Target: DDX39B_Q13838_165_NCPHIVVGTPGR (UniProt Q13838)
Assay: probe-labelled cysteine peptide fold change vs DMSO (competition) (log2 fold change); higher = less target engagement (more negative = stronger competition)
Conditions: THP-1, incubation time: 4 h
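Further: competitive profiling in live THP-1 cells: cysteine peptides tagged with an iodoacetamide desthiobiotin (IA-DTB) probe, intensity after compound treatment relative to DMSO-treated cells.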

UniProt Q13838, sequence (Q13838 whole entry, looked up): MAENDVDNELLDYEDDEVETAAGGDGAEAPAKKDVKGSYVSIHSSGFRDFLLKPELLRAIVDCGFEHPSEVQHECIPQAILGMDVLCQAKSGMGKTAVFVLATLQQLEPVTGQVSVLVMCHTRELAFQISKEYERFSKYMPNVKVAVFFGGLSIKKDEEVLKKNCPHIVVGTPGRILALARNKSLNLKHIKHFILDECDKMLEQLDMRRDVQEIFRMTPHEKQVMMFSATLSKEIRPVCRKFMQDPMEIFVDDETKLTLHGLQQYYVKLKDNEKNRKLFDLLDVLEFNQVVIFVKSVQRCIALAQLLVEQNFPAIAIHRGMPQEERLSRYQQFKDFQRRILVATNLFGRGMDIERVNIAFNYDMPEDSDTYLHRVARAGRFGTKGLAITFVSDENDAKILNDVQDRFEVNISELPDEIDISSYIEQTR

Cc1cc(C(=O)N2CCCN(C(=O)CCl)CC2)ccc1-c1ccccc1 [compound 10]
probe-labelled cysteine peptide fold change (10 µM): 0.0169 | probe-labelled cysteine peptide fold change (50 µM): 0.0264
